High-throughput results as filed in PubChem BioAssay.
B2AR arrestin ag: qHTS assay of beta-arrestin-biased ligands of beta2-adrenergic receptor: NCGC Sytravon Library Screen | 44,000 tested, under 10 active | Potency, µM (series often up to 46.1 µM), usual class: activators | AID 1347077, 2019 | HTLA Tango cells, beta-arrestin recruitment, luciferase luminescence, 18 h;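 note: potency is the fitted concentration of half-maximal effect; 0% = DMSO and full agonism = EC100 isoproterenol or metaproterenol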
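Luminescence read-out: arrestin recruitment to recombinant beta2-AR releases tTA, inducing luciferase. Cells exposed 18 hr at 37 degrees C to up to 46 microM compound; %Activity from corrected signal, concentration-response curves classified by r2, magnitude and efficacy.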
GALK inh: qHTS Assay for Inhibitors of Human Galactokinase (GALK): NCGC Sytravon Library Screen; P51570; recombinant GALK, Kinase-Glo ATP luminescence, 1 h; Potency, µM (doses to about 57.5 µM), for inactives: at the top dose activity, negative = inhibition, usual class: inhibitors; 44,000 tested, under 10 active; AID 1347072, 2019;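 note: plate controls were full GALK reaction for no effect and reaction lacking GALK for full effect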
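5 nM GALK with 35 µM ATP and 100 µM galactose in HEPES pH 8.0, MgCl2, NaCl, DTT, BSA; 1 h RT reaction, remaining ATP detected by Kinase-Glo Plus luminescence after 10 min; qHTS concentration series.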
GPR32 ag: qHTS for Agonists of Human Resolvin D1 Receptor DRV1; 48,000 compounds, 2.5% hits; CHO-K1 GPR32 beta-arrestin PathHunter luminescence, 90 min; zero percent set by DMSO-only wells; Probable G-protein coupled receptor 32 (Homo sapiens), O75388; activation, % at 76.9 µM;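 active = activation of at least 60% and not above a set upper limit, about 1 call in 100 departs from these limits; inconclusive = activation of 40% to 60%, or above that upper limit; inactive = activation under 40%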; note: 0% is about no effect
Target sequence (O75388 whole entry, looked up): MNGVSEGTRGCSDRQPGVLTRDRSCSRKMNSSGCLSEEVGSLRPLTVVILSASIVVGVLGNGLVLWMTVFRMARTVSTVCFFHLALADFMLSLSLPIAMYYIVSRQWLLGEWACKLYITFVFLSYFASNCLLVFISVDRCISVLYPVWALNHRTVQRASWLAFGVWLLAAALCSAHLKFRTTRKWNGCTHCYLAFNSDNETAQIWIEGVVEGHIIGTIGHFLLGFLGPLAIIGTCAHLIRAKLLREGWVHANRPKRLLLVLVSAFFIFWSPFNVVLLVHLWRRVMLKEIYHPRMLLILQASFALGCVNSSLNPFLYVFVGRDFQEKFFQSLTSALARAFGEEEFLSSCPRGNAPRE
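Cells are plated overnight, treated with compounds in DMSO for 90 minutes at 37 °C, and developed with PathHunter detection reagent for 1 hour before luminescence is read; signal reflects beta-arrestin binding to GPR32 in engineered CHO-K1 cells.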
HTT-AS promoter: Primary qHTS for Identification of Small Molecule Activators of Huntingtin-Antisense Promoter Activity; HEK293 HTT-AS promoter firefly luciferase reporter, 24 h; response scale: percent change from vehicle, -100% = no light; 48,000 compounds, 0.24% hits; Potency, µM (titrated, usually from 57.5 µM), for inactives: at the top dose activity change, positive = activation, hits mostly activators; note: potency is the fitted concentration of half-maximal effect; nearly all actives have a fitted effect of over 55% in size
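HEK293 Fluc reporter, 2,500 cells/well, 24 h pre-culture; cpds up to 57.5 uM final, 24 h 37 degrees C; Dual-Glo, 10 min RT; normalized vehicle = 0%, zero RLU = -100%.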
TSG101-PTAP inh: qHTS Validation Assay for Inhibitors of HIV-1 Budding by Blocking the Interaction of PTAP/TSG101: Sytravon Library Screen; Fluorescence polarization, FITC-PTAP peptide/Tsg101, 20 min; AID 1347069, 2019; Potency, µM (doses to about 115 µM), hits mostly inhibitors; Tumor susceptibility gene 101 protein (Homo sapiens), Q99816; 44,000 tested, under 10 active; note: potency is the fitted concentration of half-maximal effect; 0% is about no effect
Target sequence (Q99816 whole entry, looked up): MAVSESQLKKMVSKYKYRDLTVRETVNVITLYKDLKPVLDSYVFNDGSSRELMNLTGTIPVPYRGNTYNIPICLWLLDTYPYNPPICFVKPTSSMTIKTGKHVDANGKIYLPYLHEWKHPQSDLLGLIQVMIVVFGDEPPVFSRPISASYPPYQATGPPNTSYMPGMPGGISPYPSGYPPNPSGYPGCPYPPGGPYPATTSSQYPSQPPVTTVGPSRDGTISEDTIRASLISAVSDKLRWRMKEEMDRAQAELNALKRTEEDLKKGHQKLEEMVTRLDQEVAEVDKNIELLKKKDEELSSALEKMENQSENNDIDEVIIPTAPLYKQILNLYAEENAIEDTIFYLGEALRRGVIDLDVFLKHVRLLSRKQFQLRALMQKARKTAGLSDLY
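Compounds pinned into 10 uM Tsg101 binding domain, then 50 nM FITC-PTAP peptide added in pH 7.5 HEPES buffer; FP read after 20 min, room temperature. Total S+P intensity flags fluorescent compounds; active cut-off <25 µM, efficacy <60%.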
HTT promoter inh: Primary qHTS for Identification of Small Molecule Inhibitors of Huntingtin Promoter Activity; 48,000 compounds, 0.93% hits; Potency, µM (series often up to 57.5 µM), inactives show top-dose activity change, negative = inhibition, hits mostly inhibitors; HEK293 HTT promoter firefly luciferase reporter, 24 h; note: potency is the fitted concentration of half-maximal effect; nearly all actives have a fitted effect of over 50% in size
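HEK293 cells carrying firefly luciferase reporters were seeded at 2,500 per well in Opti-MEM and cultured for 24 h. They were then treated with compounds at up to 57.5 uM final for 24 h at 37 degrees C before Dual-Glo luminescence readout.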
Starred values were filed as active, the others as inactive. In the library only some 3.6% were active in any assay of this set; here they are far more common. Unless noted, calls come from the whole dose curve; as a rule, active = well fitted curve in the direction sought with a large enough effect; inconclusive = small, poorly fitted or top-dose-only effect, or another doubt; inactive = no such curve, though single readings can be large; an effect the other way counts as inactive or inconclusive.

Results for Cc1c2cnn(CC(=O)N3CCCCC3)c(=O)c2c(C)n1Cc1ccc(F)cc1 ?
B2AR arrestin ag: inactive; GALK inh: -1.6%; GPR32 ag: -4.3; HTT-AS promoter: 0.2%; TSG101-PTAP inh: inactive; HTT promoter inh: -0.1%

What do the screens show for `COCCCNC(=O)Cn1c(=O)n(Cc2ccc(C(=O)NCc3ccc(C)cc3)cc2)c(=O)c2ccccc21`?
B2AR arrestin ag: inactive; GALK inh: 1.1%; GPR32 ag: 98.3*; HTT-AS promoter: -13.8%; TSG101-PTAP inh: inactive; HTT promoter inh: 3.4%

What do the screens show for `CCc1cnn2c(NCc3ccc[n+]([O-])c3)cc(N3CCCC[C@@H]3CCO)nc12`?
HTT-AS promoter: -38.4%; HTT promoter inh: inconclusive

How did Clc1ccc(C(c2ccccc2)c2c[nH]c3ccccc23)s1 (stereo not given) do in these assays?
B2AR arrestin ag: inactive; GALK inh: 2.5%; GPR32 ag: 106.9*; HTT-AS promoter: -27.7%; TSG101-PTAP inh: inactive; HTT promoter inh: -23.5%

What do the screens show for `COc1ccc(C2C=C(c3ccccc3)Nc3nc(NS(=O)(=O)c4ccc(C)cc4)nn32)cc1` (stereo not given)?
B2AR arrestin ag: inactive; GALK inh: -11.3%; GPR32 ag: inconclusive; HTT-AS promoter: -12.7%; TSG101-PTAP inh: inactive; HTT promoter inh: -2.8%

Results for OCc1cnc(SCc2ccccc2F)n1Cc1ccc(F)cc1 ?
B2AR arrestin ag: inactive; GALK inh: -2.3%; GPR32 ag: 93.9*; HTT-AS promoter: -30.8%; TSG101-PTAP inh: inactive; HTT promoter inh: -21.3%

Results for Cc1ccc(C2C=C(c3ccc(Cl)cc3)Nc3nc(NS(=O)(=O)c4ccccc4)nn32)cc1 (stereo not given) ?
B2AR arrestin ag: inactive; GALK inh: 2.3%; GPR32 ag: 73.0*; HTT-AS promoter: -16.6%; TSG101-PTAP inh: inconclusive; HTT promoter inh: -11.2%

How did COc1ccc2c(CNCCc3ccco3)c(C(=O)O)n(Cc3ccc(C)cc3)c2c1 do in these assays?
B2AR arrestin ag: inactive; GALK inh: 0.0%; GPR32 ag: 89.4*; HTT-AS promoter: -23.3%; TSG101-PTAP inh: inactive; HTT promoter inh: -16.9%

Results for CC1CCN(c2nc3ccc(C(=O)NCc4ccccc4)cc3s2)CC1 ?
B2AR arrestin ag: inactive; GALK inh: 6.5%; GPR32 ag: 7.7; HTT-AS promoter: -76.2%; TSG101-PTAP inh: inactive; HTT promoter inh: 0.112µM*

How did COc1ccc2c(CNCCc3ccco3)c(C(=O)O)n(Cc3ccc(F)cc3)c2c1 do in these assays?
B2AR arrestin ag: inactive; GALK inh: -7.2%; GPR32 ag: 33.4; HTT-AS promoter: -18.6%; TSG101-PTAP inh: inactive; HTT promoter inh: -21.4%

Results for O=C(CCNS(=O)(=O)c1ccc2c(c1)CCN2C(=O)C1CC1)N1CCN(c2ccccc2F)CC1 ?
B2AR arrestin ag: inactive; GALK inh: -3.2%; GPR32 ag: 70.6*; HTT-AS promoter: inconclusive; TSG101-PTAP inh: inactive; HTT promoter inh: -43.1%

Results for N#Cc1ccc(COC[C@H]2O[C@@H](n3c(NCc4ccc(Cl)c(Cl)c4)nc4c(N)ncnc43)[C@@H](O)[C@@H]2O)cc1 ?
HTT-AS promoter: -16.7%; HTT promoter inh: -11.9%

Results for c1ccc2c(-c3cnn4cc(-c5ccc(N6CCNCC6)cc5)cnc34)ccnc2c1 ?
HTT-AS promoter: inconclusive; HTT promoter inh: -6.0%

What do the screens show for `CCS(=O)(=O)c1ncc(Cl)c(C(=O)N(Cc2ccccc2)Cc2ccco2)n1`?
B2AR arrestin ag: inactive; GALK inh: -2.3%; GPR32 ag: -8.3; HTT-AS promoter: -93.5%; TSG101-PTAP inh: inactive; HTT promoter inh: 35.5µM*

What do the screens show for `O=C(CC1C(=O)OCCN1Cc1ccccc1)Nc1cccc(C(F)(F)F)c1` (stereo not given)?
B2AR arrestin ag: inactive; GALK inh: -0.9%; GPR32 ag: 112.4*; HTT-AS promoter: -31.2%; TSG101-PTAP inh: inactive; HTT promoter inh: inconclusive

How did CC(C)C[C@H](NC(=O)c1cc2ccccc2s1)C(=O)N1CCN(C(=O)[C@H](CO)NS(=O)(=O)c2ccc(Cl)cc2Cl)CC1 do in these assays?
HTT-AS promoter: -23.9%; HTT promoter inh: -28.4%

What do the screens show for `O=Cc1ccc(O)c(O)c1O`?
GPR32 ag: -6.6; HTT-AS promoter: -2.0%; HTT promoter inh: -8.2%

What do the screens show for `COc1cc(-c2nc3cccc(C)n3c2Nc2ccc3c(c2)OCCO3)ccc1O`?
B2AR arrestin ag: inactive; GALK inh: 0.0%; GPR32 ag: 61.2*; HTT-AS promoter: -5.8%; TSG101-PTAP inh: inactive; HTT promoter inh: 2.0%

Results for CCN1CCc2c(sc(NC(=O)CSc3ccccc3)c2-c2nc3ccccc3s2)C1 ?
B2AR arrestin ag: inactive; GALK inh: -6.8%; GPR32 ag: -29.8; HTT-AS promoter: -23.9%; TSG101-PTAP inh: 39.8µM*; HTT promoter inh: -27.5%

What do the screens show for `COC(=O)c1ccc(NC(=O)n2ncc3c(C)cccc32)cc1`?
B2AR arrestin ag: inactive; GALK inh: -9.1%; GPR32 ag: 13.1; HTT-AS promoter: inconclusive; TSG101-PTAP inh: inactive; HTT promoter inh: 9.5%

How did O=C(Nc1nc2n(n1)C(c1ccccc1)C=C(c1ccc(Cl)cc1)N2)c1ccco1 (stereo not given) do in these assays?
B2AR arrestin ag: inactive; GALK inh: 2.7%; GPR32 ag: -2.2; HTT-AS promoter: -24.7%; TSG101-PTAP inh: inactive; HTT promoter inh: inconclusive

What do the screens show for `Cc1ccc(CNC(=O)c2ccc(-c3nc(CS(=O)c4ccccc4)c(C)o3)cc2)cc1` (stereo not given)?
B2AR arrestin ag: inactive; GALK inh: 1.7%; GPR32 ag: 13.3; HTT-AS promoter: 2.9%; TSG101-PTAP inh: inactive; HTT promoter inh: -11.8%
